Most compounds without a hit are left out; they make up all but 9.9% or so of the library.
IL-1B inflam inh: qHTS for Inhibitors of Inflammasome Signaling: IL-1-beta AlphaLISA Primary Screen; THP-1 LPS/ATP IL-1B secretion, AlphaLISA, 16 h; stronger effect = lower value; activity change, % at 57.5 µM; 4.7% of 360,000 active; AID 743279, 2014; in the data active = activity change below about -50%; inconclusive = mostly about -30% to -49%
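Secreted IL-1B measured by AlphaLISA bead assay after 16 h compound exposure of THP-1 cells; compounds (final up to 57.5 uM) added 1 h before LPS (250 ng/mL) and ATP (1.25 mM) stimulation; lower signal means less secretion.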
MCF10A rereplic: A quantitative high throughput screen for small molecules that induce DNA re-replication in MCF 10a normal breast cells. MCF 10A DNA re-replication, Hoechst nuclear intensity, 48 h. Potency, µM (highest dose often 46.1 µM), actives largely listed as activators. 2.9% of 350,000 active. AID 624296, 2012; also: nearly all actives have a fitted effect of over 50% in size
KB-3-1 tox: qHTS assay for MDR1-selective chemotherapeutics: Primary screen using the parental adenocarcinoma cell KB-3-1. KB-3-1 viability, CellTiter-Glo ATP luminescence, 72 h. Potency, µM (highest dose often 46.1 µM), actives largely listed as cytotoxic. 1.4% of 400,000 active. AID 1347075, 2019; also: nearly all actives have a fitted effect of over 60% in size
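Parental KB-3-1 adenocarcinoma cells in phenol-red-free DMEM with 10% FBS were pin-treated with compounds at several concentrations, incubated 72 h at 37 °C, and viability read by CellTiter-Glo luminescence; concentration-effect curves were fitted after normalization.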
KB-V1 MDR tox: qHTS assay for MDR1-selective chemotherapeutics: Primary screen using the drug-selected MDR subline cells KB-V1 | KB-V1 MDR cells viability, CellTiter-Glo, 72 h | Potency, µM (top dose mostly 46.1 µM), most hits filed as cytotoxic | 3.4% of 400,000 active | AID 1347076, 2019; also: nearly all actives have a fitted effect of over 60% in size
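Potencies derive from concentration-effect curves fitted to normalized luminescence (CellTiter-Glo) of KB-V1 cells treated for 72 h at 37 degrees C in phenol-red-free DMEM containing 10% FBS.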
SW480 rereplic: A quantitative high throughput screen for small molecules that induce DNA re-replication in SW480 colon adenocarcinoma cells | Potency, µM (top dose mostly 46.1 µM), hits mostly activators | 1.8% of 340,000 active | SW480 DNA re-replication, Hoechst DNA content imaging, 48 h; also: nearly all actives have a fitted effect of over 55% in size
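Cells (250 per well) received 23 nL compound or DMSO by pin tool and were kept 48 hr at 37 C, 5% CO2. Nuclei were then stained with Hoechst for 40 min and scanned for DNA content.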
Large screens that a line does not name were inactive. Unless noted, calls follow the shape of the dose curve; as a rule, active = well fitted curve in the direction sought with a large enough effect; inconclusive = small, poorly fitted or top-dose-only effect, or another doubt; inactive = no such curve, though single readings can be large; an effect the other way counts as inactive or inconclusive.

CN(NC1CC(=O)N(c2ccccc2)C1=O)c1ccccc1 (stereo unspecified)	none
NC(=S)Nn1c(CCC(=O)O)ccc1-c1ccccc1	none
CC(C)OCCCn1c(=O)c2ccccc2n2c(-c3ccc(F)cc3)nnc12	none (no result: IL-1B inflam inh, MCF10A rereplic, SW480 rereplic)
Cc1ccc(Cl)cc1-c1cc(C(=O)NCc2cccc(Cl)c2)[nH]n1	IL-1B inflam inh -51 (no result: MCF10A rereplic, SW480 rereplic)
COC(=O)C1=CN(c2ccc(C(C)(C)C)cc2)C(N)=C(C#N)C1c1ccc(OC)cc1 (stereo unspecified)	KB-V1 MDR tox inconclusive (no result: MCF10A rereplic, SW480 rereplic)
Cc1ccc(NC(=O)CSc2nnc(C3CC3)n2C)cc1S(=O)(=O)N1CCCCC1	none
CCOC(=O)CCC1(C(=O)OC)C(=O)CCCCCC=C1C(=O)OC (stereo unspecified)	IL-1B inflam inh -51.1 (no result: MCF10A rereplic, SW480 rereplic)
COc1ccccc1-c1cc(C(F)(F)F)nc(S(=O)(=O)CCCC(=O)NC(C)C)n1	IL-1B inflam inh -97.5, MCF10A rereplic 6.31µM, KB-3-1 tox inconclusive, KB-V1 MDR tox inconclusive, SW480 rereplic 2.91µM
CN(C)CCC(=O)N1C/C(=C/c2ccccc2)C(=O)/C(=C\c2ccccc2)C1	IL-1B inflam inh -99.5, SW480 rereplic inconclusive
COC(=O)c1sc(=S)n(-c2ccccc2OC)c1N	none
O=c1[nH]c(-c2ccccc2)nc2sc(-c3ccccc3)cc12	MCF10A rereplic 10.3µM, KB-3-1 tox inconclusive, KB-V1 MDR tox inconclusive, SW480 rereplic 2.91µM
Cc1cc(C(=O)N/N=C/c2ccc(N(C)C)cc2)c2ccccc2n1	MCF10A rereplic 7.08µM, KB-3-1 tox 9.2µM, KB-V1 MDR tox inconclusive, SW480 rereplic 18.4µM
COc1cc2[nH]c3c(N4CCN(c5ccc(Cl)cc5)CC4)ncnc3c2cc1OC	MCF10A rereplic inconclusive, SW480 rereplic inconclusive
Brc1ccc(-c2cn3nc4c(nc3n2)CCCC4)cc1	none
Cc1nc(-n2nnc3ccccc32)c2c3c(sc2n1)CCCC3	MCF10A rereplic inconclusive, KB-3-1 tox inconclusive, KB-V1 MDR tox 13µM
CCc1ccc(/C=C2\SC(=S)N(CCC(=O)N3CCN(C)CC3)C2=O)cc1	SW480 rereplic inconclusive
CC1CCCCN1C(=O)COC(=O)c1ccc(=O)n(Cc2ccccc2)n1 (stereo unspecified)	MCF10A rereplic inconclusive, KB-V1 MDR tox inconclusive
Cc1ccc(C(=O)N2N=C(CC(C)C)CC2(O)C(F)(F)F)o1 (stereo unspecified)	none
CCOC(=O)c1[nH]nc(-c2cc(CC)c(O)cc2O)c1-c1cscn1	IL-1B inflam inh -60.6, KB-3-1 tox inconclusive, KB-V1 MDR tox inconclusive
O=C(O)c1ccc2c3c(ncnc13)-c1ccccc1C2=O	MCF10A rereplic 2.3µM, KB-3-1 tox inconclusive, SW480 rereplic inconclusive
C/C(=N\NC(=O)C(c1ccccc1)c1ccccc1)c1ccccn1	IL-1B inflam inh -97, MCF10A rereplic inconclusive, KB-3-1 tox 13µM
COc1cc(/C=C/c2nc3ccccc3nc2/C=C/c2cc(OC)c(OC)c(OC)c2)cc(OC)c1OC	KB-3-1 tox inconclusive (no result: IL-1B inflam inh, MCF10A rereplic, SW480 rereplic)
CC(=O)NNC(=O)c1cc2sccc2s1	KB-3-1 tox inconclusive
Cc1ccccc1N(CC(=O)NCc1ccccc1)C(=O)CCC(=O)Nc1nccs1	SW480 rereplic inconclusive
Cn1c(NC(=O)COc2ccccc2)cc(=O)n(C)c1=O	none
CCOC(=S)SCC(=O)N1CCc2cc(OC)c(OC)cc2C1C1C(=O)CC(C)(C)CC1=O (stereo unspecified)	MCF10A rereplic inconclusive
COc1cc(OCc2ccccc2)c(OC)c(OCc2ccccc2)c1	MCF10A rereplic 16µM, SW480 rereplic inconclusive
CCOc1ccccc1N1C(=O)c2ccc(S(=O)(=O)c3ccc(C(=O)O)cc3)cc2C1=O	none
COc1cc(CC(NC(C)=O)C(=O)NC2CCN(c3c(Cc4ccccc4)c(C)nc4ncnn34)CC2)cc(OC)c1 (stereo unspecified)	KB-3-1 tox inconclusive
COC(=O)c1c(C)sc(-c2c(-c3ccc(F)cc3)[nH]c3[nH]c(=O)[nH]c(=O)c23)c1O	none (no result: IL-1B inflam inh, MCF10A rereplic, SW480 rereplic)
CC(C(=O)N(C)Cc1cccc(F)c1)N1CCN(S(=O)(=O)c2ccc3c(c2)OCCCO3)CC1 (stereo unspecified)	IL-1B inflam inh -59, KB-V1 MDR tox inconclusive
Cc1onc(-c2ccccc2)c1C(=O)Nc1nnc(CC(C)C)s1	none
CC(C)c1ccc2occ(CC(=O)Nc3cccc(C(F)(F)F)c3)c2c1	KB-V1 MDR tox inconclusive (no result: IL-1B inflam inh, MCF10A rereplic, SW480 rereplic)
O=C(Nc1cccc(Br)c1)c1cc2ccccc2o1	IL-1B inflam inh -57
Cc1ccc(OC(=O)CSc2nnc(-c3ccc4c(c3)OCO4)o2)c(C)c1	KB-V1 MDR tox inconclusive (no result: IL-1B inflam inh, MCF10A rereplic, SW480 rereplic)
COc1ccc(CNC(=O)c2sc(=O)n(Cc3ccccc3OC)c2C)cc1	KB-3-1 tox inconclusive, KB-V1 MDR tox 9.2µM (no result: MCF10A rereplic, SW480 rereplic)
Cc1cnc(NC(=O)c2cccc(S(=O)(=O)N3CC(C)OC(C)C3)c2)s1 (stereo unspecified)	KB-3-1 tox inconclusive, KB-V1 MDR tox 16.4µM
O=C(COc1cccc(Cl)c1)NCC(c1cccs1)N1CCOCC1 (stereo unspecified)	none
Cc1ccc(S(=O)(=O)N2CCC(C(=O)OC(C)C(=O)NCc3ccccc3)CC2)cc1C (stereo unspecified)	none (no result: KB-3-1 tox, KB-V1 MDR tox)
COc1ccc(C)cc1S(=O)(=O)n1cnc(C)c1	none
Nc1c(C(=O)OCC2CCCO2)c2nc3ccccc3nc2n1C1CCCC1 (stereo unspecified)	MCF10A rereplic inconclusive, KB-3-1 tox inconclusive, KB-V1 MDR tox 23µM
O=S(=O)(CCN1C=CC(C(F)(F)F)=NCC1)c1ccc(Cl)cc1Cl	IL-1B inflam inh -67.6
O=[N+]([O-])c1ccc(N2CCNCC2)cc1Sc1nc2ccccc2[nH]1	KB-3-1 tox inconclusive, SW480 rereplic 16µM
Cc1cccc2c1-c1sc(C(=O)Nc3ccccc3N3CCN(C)CC3)cc1CO2	IL-1B inflam inh -93, MCF10A rereplic 4.1µM, KB-V1 MDR tox inconclusive, SW480 rereplic inconclusive
CCCc1nc2ccc(Cl)cn2c1Cc1ccsc1	none (no result: MCF10A rereplic, SW480 rereplic)
CCOC(=O)C1(C)CCCCCN1C(=O)c1ccco1 (stereo unspecified)	none (no result: MCF10A rereplic, SW480 rereplic)
COc1ccc2cc3cc(C(=O)NCCc4ccc(OC)c(OC)c4)oc3nc2c1	IL-1B inflam inh inconclusive, MCF10A rereplic inconclusive, KB-V1 MDR tox inconclusive
CC(C)C[C@@H](CN1CCC[C@@H]1CN1C(=S)NC[C@@H]1Cc1ccc(O)cc1)N1C[C@H](Cc2ccc(O)cc2)N(CC2CCCCCC2)C1=S	IL-1B inflam inh -82, KB-3-1 tox inconclusive, KB-V1 MDR tox inconclusive (no result: MCF10A rereplic, SW480 rereplic)
Cc1ccc2c(c1)N(C(=O)N1CCC(C(=O)NCc3cccs3)CC1)CC(C)O2 (stereo unspecified)	none (no result: IL-1B inflam inh, MCF10A rereplic, SW480 rereplic)
Cc1cc(C)c2c(=O)n(CC(=O)Nc3ccc(Br)c(C)c3)sc2n1	MCF10A rereplic inconclusive, SW480 rereplic inconclusive
COc1ccc(C2CC(C(C)(C)C)=NN2c2ccc(S(N)(=O)=O)cc2)cc1 (stereo unspecified)	none
CC#CC(=O)N1CCC(CO)(CCc2ccccc2)CC1	none
S=c1[nH]nc(-c2ccc3ccccc3n2)n1-c1cc(Cl)cc(Cl)c1	KB-V1 MDR tox 16µM

Source: PubChem (National Center for Advancing Translational Sciences (NCATS))
